From PubChem BioAssay (EPA / NIEHS) come the findings set out here.

Each structure is given as a SMILES string. Active and inactive are the calls of the source. Rule for the calls: active = hit-call score of the fitted dose curve at least 0.9, where 1 is the maximum; inactive = score below 0.9.

A short description of the first assay: CCTE_Shafer_MEA_acute_per_network_burst_spike_number_std: CCTE's Neural Acute Assay for Standard Deviation of Number of Spikes in a Network Burst, Shafer Lab (AID 2284020).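 Note: fitted for decrease in spike-number SD versus DMSO so actives lower it.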 In outline: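 Acute MEA exposure, rat cortical neurons, 0.03-40 uM. Per-well % change versus own baseline; DMSO as negative control.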
With `CNC(=O)ON=C(SC)C(=O)N(C)C`, the outcome was inactive.

For the molecule `CCOP(=O)(NC(C)C)Oc1ccc(SC)c(C)c1` (configuration not stated), the call was inactive.

Regarding `O=C(O)c1cc(Oc2ccc(C(F)(F)F)cc2Cl)ccc1[N+](=O)[O-]`, the outcome was inactive.

One may read the AC50 as the concentration giving half of the maximal activity seen. For `CCCOCC(=Nc1ccc(Cl)cc1C(F)(F)F)n1ccnc1`, the half-maximal activity concentration (AC50) was 4420 nM (active).

On to `CON=C(C(=O)OC)c1ccccc1CON=C(C)c1cccc(C(F)(F)F)c1`, for which the AC50 is 590 nM (active).

A short description of a further assay: CCTE_Shafer_MEA_acute_per_network_burst_electrodes_number_mean: CCTE's Neural Acute Assay for Mean Number of Electrodes in a Network Burst, Shafer Lab (AID 2284021).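 Note: curves fitted for decreases only so hits reduce electrodes per burst.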 In outline:
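Cultures of rat cortex neurons were exposed on DIV 13 or 15 to compounds at 0.03-40 uM in at least three wells each. Activity over 40 min before and 40 min after exposure at 37 C gave the percent change in electrodes per network burst.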
On to `CNC(=O)ON=C(SC)C(=O)N(C)C`, for which the molecule was called inactive.

`CCOP(=O)(NC(C)C)Oc1ccc(SC)c(C)c1` (configuration not stated): the call was inactive.

For the molecule `O=C(O)c1cc(Oc2ccc(C(F)(F)F)cc2Cl)ccc1[N+](=O)[O-]`, the outcome was inactive.

Consider `CCCOCC(=Nc1ccc(Cl)cc1C(F)(F)F)n1ccnc1`, for which the molecule was classed as inactive.

Take `CON=C(C(=O)OC)c1ccccc1CON=C(C)c1cccc(C(F)(F)F)c1`: the half-maximal activity concentration (AC50) is 13500 nM (active).

Another assay is described as follows: CCTE_Shafer_MEA_acute_network_burst_percentage: CCTE's Neural Acute Assay for Percentage of Network Bursts, Shafer Lab (AID 2284022).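 Note: rat primary cortical neuron networks on multiwell MEA recorded 40 min; curves fitted for loss so actives lower network burst percentage.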 An outline of the steps: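 Cortical neurons from rat were grown over microelectrode arrays and used on day 13 or 15 in vitro. Wells with at least 10 active electrodes received test chemical at 0.03-40 uM. Activity during 40 min of exposure was compared with the preceding 40-min baseline.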
As for `CNC(=O)ON=C(SC)C(=O)N(C)C`, the result was inactive.

For the molecule `CCOP(=O)(NC(C)C)Oc1ccc(SC)c(C)c1` (configuration not stated), the outcome was inactive.

In the case of `O=C(O)c1cc(Oc2ccc(C(F)(F)F)cc2Cl)ccc1[N+](=O)[O-]`, the call was inactive.

Consider `CCCOCC(=Nc1ccc(Cl)cc1C(F)(F)F)n1ccnc1`, for which the outcome was inactive.

The nature of another assay: CCTE_Shafer_MEA_acute_cross_correlation_area: CCTE's Neural Acute Assay for Area of Cross Correlation, Shafer Lab (AID 2284024).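 For outcome: rat primary cortical neuron networks on 48-well MEA at DIV 13 or 15 with 40 min exposure.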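 Note: area under pooled inter-electrode spike cross-correlation near zero lag as percent change from own baseline; curves fitted for loss of cross-correlation area so actives lower synchrony.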 In outline:
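Acute exposure of mature rat cortical networks (day 13 or 15 post-plating) to 0.03-40 uM compound. Spontaneous spiking on MEA, 40 min pre- and post-dose at 37 C.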
In the case of `CCOP(=O)(NC(C)C)Oc1ccc(SC)c(C)c1` (configuration not stated), the molecule was called inactive.

Consider `O=C(O)c1cc(Oc2ccc(C(F)(F)F)cc2Cl)ccc1[N+](=O)[O-]`, for which the molecule was classed as inactive.

Regarding `CCCOCC(=Nc1ccc(Cl)cc1C(F)(F)F)n1ccnc1`, the AC50 is 440 nM (active).

For the molecule `CON=C(C(=O)OC)c1ccccc1CON=C(C)c1cccc(C(F)(F)F)c1`, the concentration at half-maximal activity (AC50) is 162 nM (active).

The nature of a further assay: CCTE_Shafer_MEA_acute_cross_correlation_HWHM: CCTE's Neural Acute Assay for Cross Correlation at Half Width at Half Maximum, Shafer Lab (AID 2284026).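 For outcome: spontaneous network firing of rat primary cortical neurons on multiwell microelectrode arrays.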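 Note: hits are a decrease in cross-correlogram half width relative to DMSO.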 In outline: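 Primary cortex (rat), MEA, DIV 13/15; compound 0.03-40 uM; 40 min pre + 40 min post at 37 C; spike threshold 8x rms; wells need ≥10 active electrodes; endpoint = % change in cross-correlogram HWHM vs baseline, DMSO negative control.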
Regarding `CNC(=O)ON=C(SC)C(=O)N(C)C`, the outcome was inactive.

As to `O=C(O)c1cc(Oc2ccc(C(F)(F)F)cc2Cl)ccc1[N+](=O)[O-]`, the molecule was called inactive.

Regarding `CCCOCC(=Nc1ccc(Cl)cc1C(F)(F)F)n1ccnc1`, the concentration at half-maximal activity (AC50) was 1600 nM (active).

`CON=C(C(=O)OC)c1ccccc1CON=C(C)c1cccc(C(F)(F)F)c1`: the AC50 was 278 nM (active).

A further assay is described as follows: CCTE_Shafer_MEA_acute_synchrony_index: CCTE's Neural Acute Assay for Synchrony, Shafer Lab (AID 2284027).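 Note: network synchrony index of spontaneous spiking in primary rat cortical neurons on MEAs; fitted for loss of signal so actives lower synchrony relative to DMSO.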 In outline:
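The synchrony index is taken as percent change per well between a 40 min baseline and a 40 min recording with compound (0.03–40 uM), at 37C. Rat cortical cultures on multiwell MEAs at DIV 13 or 15, spike threshold 8× rms noise.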
As for `CNC(=O)ON=C(SC)C(=O)N(C)C`, the outcome was inactive.

Regarding `CCOP(=O)(NC(C)C)Oc1ccc(SC)c(C)c1` (configuration not stated), the call was inactive.

Take `O=C(O)c1cc(Oc2ccc(C(F)(F)F)cc2Cl)ccc1[N+](=O)[O-]`: the result was inactive.

For `CCCOCC(=Nc1ccc(Cl)cc1C(F)(F)F)n1ccnc1`, the AC50 is 2690 nM (active).

On to `CON=C(C(=O)OC)c1ccccc1CON=C(C)c1cccc(C(F)(F)F)c1`, for which the AC50 was 2250 nM (active).
